About 83,000 compounds went through this panel and 20% of them were active in at least one assay; those are over-represented in the sample as a whole.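 Step 1: grow cells in 96-well plates. Step 2: add test compound at a single concentration. Step 3: incubate 48 h. Step 4: record percent growth.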 A number with no mark means an inactive call. The source made the active and inactive calls. The calls were made as follows: active = growth percent below 10; inactive = the rest.

One experiment relates to SK-MEL-5 melanoma. Description: NCI-60 one-dose screen, 48 h (100 = growth as untreated, 0 = no growth, -100 = all killed). The conditions noted are these: 10 µM unless noted.
On to `O=C1CC(c2ccc(I)cc2)OC2C=Cc3ccccc3C12` (stereo unspecified), for which the growth is 104%.
For `COc1ccc(NC(=O)Cn2c(/C=C/c3cccc(OC)c3)nc3ccccc3c2=O)cc1`, the growth is 92.7%.
For the compound `COc1ccc2[nH]c(=O)c(CSc3ccccc3Nc3nccc(-c4ccc5c(c4)OCO5)n3)cc2c1`, the growth was 58.9%.
In the case of `Cc1nc2sccn2c1-c1nnc(SCC(C)C)o1`, the growth was 89.4%.
On the same count and under the same terms, the value for `O=c1c(-c2nc(-c3ccccc3)c(-c3ccccc3)[nH]2)coc2ccc(F)cc12` was 47.7%.
The same measure, in the same setting: for `CCN1C(=O)N(CC)C2NNC(Sc3c(C(=O)O)c4ccccc4n(CCC(C)C)c3=O)=NC21` (stereo unspecified) the value was 3.73% (active).
On the same count and under the same terms, the value for `CCCCNc1ccc2c3c(cccc13)C(=O)N(c1cccc(-c3nn(-c4ccccc4)cc3-c3nc4ccccc4s3)c1)C2=O` was 96.3%; that for `COc1ccc(C(=O)c2c(N)c(C#N)cn2-c2ccc([N+](=O)[O-])cc2)cc1` was 102%; that for `COC(=O)c1cc(C(=O)CBr)n2c1ccc1c3ccccc3ccc12` was 53.4%.
On to `Cc1ccc(C2CC(c3ccc(NC(=S)Nc4ccccc4)cc3)=NN2c2ccc(S(N)(=O)=O)cc2)cc1` (stereo unspecified), for which the growth is 27.9%.
Still for that read-out and setting: for `O=C1/C(=C/C=C/c2ccco2)SC(=S)N1CC(=S)C1C=CS(=O)(=O)C1` (stereo unspecified) the value was 86.8%; for `Oc1ccc(F)c(Nc2nc(SCCN3CCOCC3)nc3c2cnn3CC(Cl)c2ccc(Br)cc2)c1` (stereo unspecified), 18.1%; for `Fc1ccc(Nc2nnc(-c3c[nH]c4ccccc34)o2)cc1`, 91.4%.
As to `COc1ccc(C(=O)/C=C/c2ccc3c(c2)OCCO3)cc1S(N)(=O)=O`, the growth is 99.8%.
Take `COc1ccc(C(=O)NNC(=O)CSc2nc3sc4c(c3c(=O)n2-c2ccc(Cl)cc2)CCCC4)cc1`: the growth was 46.8%.
As to `c1n[nH]cc1-c1nc2ccc3[nH]ncc3c2c2c1CC1(CC2)COC1`, the growth was 44.7%.
On the same count and under the same terms, the value for `C#CCN(C)CCCOc1ccc(N(CC)C(=O)c2cc(C(C)C)c(O)cc2O)cc1Cl` was -95.9% (active); that for `COc1ccc2c(c1)c(-c1cc(N)n3nc(-c4c[nH]c5ccccc45)cc3n1)cn2C` was -94.8% (active); that for `COc1sc(/C=N/NC(=O)c2[nH]c3ccc(Br)cc3c2-c2ccccc2)cc1Br` was -53.5% (active).
On the same count and under the same terms, for `COc1ccc(C(=O)c2cc(C(C)=O)c3c(C)cc(C)cn23)cc1` the value was 33.6%.
On the same count and under the same terms, for `COc1ccc(N=Nc2c(N)nn3c(-c4ccc5c(c4)C=S=C5)ccnc23)cc1` the value was 16.9%; for `Cn1cc(-c2cc3nc(-c4cn(C)c5ncccc45)cc(N)n3n2)c2cc(F)ccc21`, 78.2%; for `O=C(COc1ccc(/C=C2/C(=O)Nc3ccc(Cl)cc32)cc1)Nc1ccc(Br)cc1`, -14.8% (active).
On to `Cc1ccc2nc(COc3ccc(C(=O)NNC(=O)Nc4ccc(Cl)c(C(F)(F)F)c4)cc3)[nH]c2c1`, for which the growth is 35.3%.
Consider `COc1ccc(N=Nc2c(N)nn3c(-c4ccc(F)cc4)ccnc23)cc1`, for which the growth is 91.1%.
With `COc1cc(/C=C/C(=O)c2cnn(-c3cc(=O)[nH]c4ccc(C)cc34)c2C)cc(OC)c1OC`, the growth was -95.2% (active).
Still for that read-out and setting: the value for `COc1ccc(-c2cc(C(=O)OCc3ccc(Br)cc3)nn2-c2ccc(S(C)(=O)=O)cc2)cc1OC` was 77.5%; that for `Cc1ccc(C(=O)Nc2cc(-n3ccnc3)cc(C(F)(F)F)c2)cc1-n1cc(-c2cnc3cccnn23)nn1` was 73%; that for `COc1cc(/C=C/C(=O)c2ccc(S(=O)(=O)NCCNc3nc(N(C)C)nc(N4CCOCC4)n3)cc2)cc(OC)c1OC` was 18.8%.
On the same count and under the same terms, for `O=C(N/N=C/c1ccsc1)c1[nH]c2ccc(Br)cc2c1-c1ccccc1` the value was -97.2% (active); for `Cc1[nH]nc2ccc3nc(-c4cnn(CCO)c4)c4c(c3c12)CCCC4`, 31.7%; for `CCOC(=O)/C(F)=C/C1CC1C1CCN(C(=O)OC(C)(C)C)CC1` (stereo unspecified), 69.3%.
Take `O=C(Nc1nc2ccccc2s1)Nc1ccccc1Cl`: the growth was 95.3%.
On the same count and under the same terms, the value for `C/C(=N\Nc1ccc(C(=O)O)cc1)c1cnn(-c2cc(=O)[nH]c3ccc(C)cc23)c1C` was 97.9%; that for `OC1CCC(Cn2c(C(F)(F)F)cc3c(Cl)ncnc32)CC1` (stereo unspecified) was -83.6% (active); that for `Cc1nn(-c2ccccc2)c2nc(C)n(C(=O)N/N=C/c3ccccc3)c(=O)c12` was 103%.
Still for that read-out and setting: for `COc1cc(CNC(=O)C[C@H](C)CCC=C(C)C)ccc1OCc1cn(-c2ccc(Cl)cc2Cl)nn1` the value was 60.4%; for `Clc1ccccc1Nc1nnc(-c2c[nH]c3ccccc23)o1`, 9.29% (active).

The next experiment deals with UACC-62 melanoma. The experiment is described as above. The conditions noted are these: 10 µM unless noted.
As for `O=C1CC(c2ccc(I)cc2)OC2C=Cc3ccccc3C12` (stereo unspecified), the growth was 78.9%.
Consider `COc1ccc(NC(=O)Cn2c(/C=C/c3cccc(OC)c3)nc3ccccc3c2=O)cc1`, for which the growth was 57.8%.
On to `COc1ccc2[nH]c(=O)c(CSc3ccccc3Nc3nccc(-c4ccc5c(c4)OCO5)n3)cc2c1`, for which the growth is 79.2%.
Still for that read-out and setting: for `Cc1nc2sccn2c1-c1nnc(SCC(C)C)o1` the value was 77.2%; for `O=c1c(-c2nc(-c3ccccc3)c(-c3ccccc3)[nH]2)coc2ccc(F)cc12`, 49.9%; for `CCN1C(=O)N(CC)C2NNC(Sc3c(C(=O)O)c4ccccc4n(CCC(C)C)c3=O)=NC21` (stereo unspecified), 17.9%.
On the same count and under the same terms, for `CCCCNc1ccc2c3c(cccc13)C(=O)N(c1cccc(-c3nn(-c4ccccc4)cc3-c3nc4ccccc4s3)c1)C2=O` the value was 88.3%; for `COc1ccc(C(=O)c2c(N)c(C#N)cn2-c2ccc([N+](=O)[O-])cc2)cc1`, 93.1%.
Same read-out and setting: for `COC(=O)c1cc(C(=O)CBr)n2c1ccc1c3ccccc3ccc12` the value was 51.2%; for `Cc1ccc(C2CC(c3ccc(NC(=S)Nc4ccccc4)cc3)=NN2c2ccc(S(N)(=O)=O)cc2)cc1` (stereo unspecified), 17%; for `O=C1/C(=C/C=C/c2ccco2)SC(=S)N1CC(=S)C1C=CS(=O)(=O)C1` (stereo unspecified), 74.4%.
For the compound `Oc1ccc(F)c(Nc2nc(SCCN3CCOCC3)nc3c2cnn3CC(Cl)c2ccc(Br)cc2)c1` (stereo unspecified), the growth is 20.8%.
As for `Fc1ccc(Nc2nnc(-c3c[nH]c4ccccc34)o2)cc1`, the growth was 77.8%.
As for `COc1ccc(C(=O)/C=C/c2ccc3c(c2)OCCO3)cc1S(N)(=O)=O`, the growth was 87.9%.
As to `COc1ccc(C(=O)NNC(=O)CSc2nc3sc4c(c3c(=O)n2-c2ccc(Cl)cc2)CCCC4)cc1`, the growth is 26.1%.
The same measure, in the same setting: the value for `c1n[nH]cc1-c1nc2ccc3[nH]ncc3c2c2c1CC1(CC2)COC1` was 18.7%.
Turning to `C#CCN(C)CCCOc1ccc(N(CC)C(=O)c2cc(C(C)C)c(O)cc2O)cc1Cl`, the growth was -66% (active).
The same measure, in the same setting: for `COc1ccc2c(c1)c(-c1cc(N)n3nc(-c4c[nH]c5ccccc45)cc3n1)cn2C` the value was -92% (active); for `COc1sc(/C=N/NC(=O)c2[nH]c3ccc(Br)cc3c2-c2ccccc2)cc1Br`, 17%; for `COc1ccc(C(=O)c2cc(C(C)=O)c3c(C)cc(C)cn23)cc1`, 63.4%.
`COc1ccc(N=Nc2c(N)nn3c(-c4ccc5c(c4)C=S=C5)ccnc23)cc1`: the growth is 38%.
For the compound `Cn1cc(-c2cc3nc(-c4cn(C)c5ncccc45)cc(N)n3n2)c2cc(F)ccc21`, the growth was 80.3%.
As for `O=C(COc1ccc(/C=C2/C(=O)Nc3ccc(Cl)cc32)cc1)Nc1ccc(Br)cc1`, the growth was 0.1% (active).
The same measure, in the same setting: the value for `Cc1ccc2nc(COc3ccc(C(=O)NNC(=O)Nc4ccc(Cl)c(C(F)(F)F)c4)cc3)[nH]c2c1` was 40.1%; that for `COc1ccc(N=Nc2c(N)nn3c(-c4ccc(F)cc4)ccnc23)cc1` was 71.3%; that for `COc1cc(/C=C/C(=O)c2cnn(-c3cc(=O)[nH]c4ccc(C)cc34)c2C)cc(OC)c1OC` was -71.9% (active).
`COc1ccc(-c2cc(C(=O)OCc3ccc(Br)cc3)nn2-c2ccc(S(C)(=O)=O)cc2)cc1OC`: the growth was 72.6%.
As to `Cc1ccc(C(=O)Nc2cc(-n3ccnc3)cc(C(F)(F)F)c2)cc1-n1cc(-c2cnc3cccnn23)nn1`, the growth is 19.5%.
Regarding `COc1cc(/C=C/C(=O)c2ccc(S(=O)(=O)NCCNc3nc(N(C)C)nc(N4CCOCC4)n3)cc2)cc(OC)c1OC`, the growth is -21.7% (active).
On the same count and under the same terms, the value for `O=C(N/N=C/c1ccsc1)c1[nH]c2ccc(Br)cc2c1-c1ccccc1` was -91.6% (active); that for `Cc1[nH]nc2ccc3nc(-c4cnn(CCO)c4)c4c(c3c12)CCCC4` was 34.8%; that for `CCOC(=O)/C(F)=C/C1CC1C1CCN(C(=O)OC(C)(C)C)CC1` (stereo unspecified) was 93.6%.
Still for that read-out and setting: for `O=C(Nc1nc2ccccc2s1)Nc1ccccc1Cl` the value was 93.8%; for `C/C(=N\Nc1ccc(C(=O)O)cc1)c1cnn(-c2cc(=O)[nH]c3ccc(C)cc23)c1C`, 91.5%.
On to `OC1CCC(Cn2c(C(F)(F)F)cc3c(Cl)ncnc32)CC1` (stereo unspecified), for which the growth was -53.5% (active).
Take `Cc1nn(-c2ccccc2)c2nc(C)n(C(=O)N/N=C/c3ccccc3)c(=O)c12`: the growth is 92.6%.
The same measure, in the same setting: for `COc1cc(CNC(=O)C[C@H](C)CCC=C(C)C)ccc1OCc1cn(-c2ccc(Cl)cc2Cl)nn1` the value was 65.6%.
In the case of `Clc1ccccc1Nc1nnc(-c2c[nH]c3ccccc23)o1`, the growth was 15.2%.

These data come from PubChem BioAssay (NCI).
